# Test results as given in PubChem BioAssay (NCATS).
# Records with an inconclusive call do not appear. Values without a mark were called inactive. Calls of active or inactive are those of the source. Calls follow the shape of the full dose curve.
# Molecular target: Estrogen receptor (Homo sapiens) (UniProt P03372)
# Test: qHTS assay for small molecule agonists of estrogen receptor alpha signaling (AID 588514); also: nearly all actives have a fitted effect of over 70% in size;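 as to activation: 0% = vehicle only and 100% = reference agonist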
# Details: ER-alpha-UAS-bla HEK293, beta-lactamase ratio, 18 h; series mostly up to 76.8 µM; activation: at the top concentration
# Text: NIH Chemical Genomics Center [NCGC]
# U.S. Environmental Protection Agency [EPA]
# National Institutes of Environmental Health Sciences [NIEHS]
# National Toxicology Program [NTP]
# Estrogen receptor alpha (ER-alpha) is an important member of nuclear hormone receptors. ER-alpha plays important role in breast cancer as well as in other women's health issues. The majority of breast cancers is estrogen receptor (ER) positive and depends on estrogen for growth. There is also growing concern for some of environmental chemicals which may contribute the increasing the incidence of breast cancer. Therefore, it is important to understand the effect of environmental chemicals in ER-alpha signaling pathway.
# NCGC Assay Protocol Summary
# Using a beta-lactamase reporter-gene under control of the ER response element, a cell-based assay [ER-alpha-UAS-bla GripTiteTM cell-Based Assay from Invitrogen] was used to measure ER-alpha signaling pathway in agonist mode. ER-alpha-UAS-bla-GripTite HEK 293 cells were used with assay medium containing 2% charcoal/dextran treated FBS, 0.1 mM NEAA and 1 mM sodium pyruvate. Cells were cultured in this assay medium overnight in the flasks before the assay. The assay was performed in clear bottom black Greiner 1536-well plates. 17-beta-estradiol was used as a positive control in the screen. Library compounds were measured for their ability to either stimulate the reporter gene activity. Compounds were screened in a titration series in 1536-well format. […] Data was normalized relative to 17-beta-estradiol control (20 nM, 100%), and DMSO only wells (basal, 0%). Concentration-response titration points for each compound were fitted to the Hill equation yielding concentrations of half-maximal stimulation (EC50) and maximal response (efficacy) values.
# qHTS protocol for ER-alpha beta-lactamase assay in agonist mode
# [Step] [Parameter] [Value] [Description]
# 1. Reagent; 6 uL; 5000 cells/well
# 2. Incubation; 37 C for 4 hrs
# 4. Controls (17-beta-estradiol); 23 nL
# - Dose response, start 1uM, 1:3 dilutions with duplicates
# - Two columns with 20 and 0.5 nM (final) concentration.
# 5. Incubation; 37 C for 18 hrs
# 6. Detection reagent; 1 uL of CCF4-dye
# 7. Incubation; RT for 2 hrs
# 8. Detection; Fluorescence; Envision plate reader or Acumen plate reader
# Sequence of Estrogen receptor (Homo sapiens) (P03372 whole entry, looked up): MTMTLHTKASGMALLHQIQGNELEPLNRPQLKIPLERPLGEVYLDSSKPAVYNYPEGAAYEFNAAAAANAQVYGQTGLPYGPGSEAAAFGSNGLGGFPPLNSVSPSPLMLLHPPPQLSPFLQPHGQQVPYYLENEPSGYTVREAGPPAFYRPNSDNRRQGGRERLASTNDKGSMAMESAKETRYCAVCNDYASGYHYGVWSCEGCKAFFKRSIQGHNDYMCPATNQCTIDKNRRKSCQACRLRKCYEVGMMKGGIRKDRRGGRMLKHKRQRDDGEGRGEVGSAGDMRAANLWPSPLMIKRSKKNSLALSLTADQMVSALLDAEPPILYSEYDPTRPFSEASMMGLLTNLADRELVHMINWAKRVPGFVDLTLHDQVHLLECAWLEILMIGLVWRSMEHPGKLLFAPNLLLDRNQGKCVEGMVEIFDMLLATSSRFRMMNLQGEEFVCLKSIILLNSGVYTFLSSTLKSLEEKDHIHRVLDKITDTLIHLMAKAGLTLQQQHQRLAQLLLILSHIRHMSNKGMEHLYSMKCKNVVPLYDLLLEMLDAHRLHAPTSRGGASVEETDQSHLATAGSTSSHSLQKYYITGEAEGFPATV
Structure (SMILES),activation,Potency
C/C(=N\NC(=O)Nc1cc(F)cc(F)c1)c1ncccc1C(=O)O,2.01%,–
COC(=O)c1ccccc1CS(=O)(=O)NC(=O)Nc1nc(OC)cc(OC)n1,2.01%,–
CCOP(=S)(OCC)Oc1cnc2ccccc2n1,23%,–
C#CCN1C(=O)COc2cc(F)c(N3C(=O)C4=C(CCCC4)C3=O)cc21,-1.11%,–
FC(F)(F)c1ccc(OCCCOc2c(Cl)cc(OCC=C(Cl)Cl)cc2Cl)nc1,-0.426%,–
Cn1c(-c2ccccc2)cc(-c2ccccc2)[n+]1C,-13.6%,–
CCCCCCCCn1sccc1=O,–,inactive
COP(=S)(OC)Oc1ccc([N+](=O)[O-])c(C)c1,15.2%,–
CCOP(=S)(OCC)SCC(=O)NC(C)C,-1.86%,–
CC1=C(C(=O)Nc2ccccc2)SCCO1,0.145%,–
CC(C)C(=O)OCC(C)(C)C(OC(=O)C(C)C)C(C)C (stereo not given),-1.37%,–
O=C(NC(=O)c1c(F)cccc1F)Nc1ccc(OC(F)(F)C(F)OC(F)(F)F)c(Cl)c1 (stereo not given),-3.78%,–
O=C(Nc1ccccc1)Nc1cnns1,13.8%,–
CO/N=C(/C(=O)OC)c1ccccc1COc1ccccc1C,7.07%,–
COc1cc(OC)nc(NC(=O)NS(=O)(=O)c2ncccc2C(F)(F)F)n1,-5.67%,–
CCC(C)(NC(=O)c1cc(Cl)c(C)c(Cl)c1)C(=O)CCl (stereo not given),-4.19%,–
CC(C)OC(=O)C(O)(c1ccc(Br)cc1)c1ccc(Br)cc1,-10.2%,–
O=C1c2ccccc2C(=O)C1C(=O)C(c1ccccc1)c1ccc(Cl)cc1 (stereo not given),-6.25%,–
CC(C)(C)C(O)/C(=C\c1ccc(Cl)cc1Cl)n1cncn1 (stereo not given),-15%,–
COc1ccc(O)c(C(C)(C)C)c1,-1.81%,–

Structure (SMILES),activation,Potency
CCCCOCCOC(C)=O,7.58%,–
CCNP(=S)(OC)O/C(C)=C/C(=O)OC(C)C (stereo not given),4.89%,–
COC[C@H](C)N(C(=O)CCl)c1c(C)csc1C,-2.21%,–
CN(C)P(=O)(N(C)C)N(C)C,0.94%,–
Brc1ccc(Oc2ccccc2)cc1,-0.653%,–
O=S(=O)(c1ccc(O)cc1)c1ccc(O)cc1,–,14.1 µM (active)
CCCCNC(=O)OCC#CI,-8.55%,–
O=C1NCCN1Cc1ccc(Cl)nc1,3%,–
CCOP(=S)(OCC)Oc1ncn(-c2ccccc2)n1,4.47%,–
C=CC(=O)OCCCCCC(C)C,7.53%,–
CCOP(=O)(OCC)OC(Cl)C(Cl)(Cl)Cl (stereo not given),-3.32%,–
CCSC(=O)N(CC)C1CCCCC1,-3.93%,–
OC(c1ccc(Cl)cc1)(c1ccc(Cl)cc1)C(Cl)(Cl)Cl,–,inactive
CC1(C)Cc2cccc(O)c2O1,3.96%,–
CON(C)C(=O)Nc1ccc(Cl)c(Cl)c1,-5.36%,–
c1cc2c3c(cccc3c1)CC2,4.82%,–
CC(C)(c1ccccc1)c1cc(-n2nc3ccccc3n2)c(O)c(C(C)(C)c2ccccc2)c1,-1.07%,–
CCC(C)n1c(=O)[nH]c(C)c(Br)c1=O (stereo not given),0.677%,–
CCc1cc(C)cc(CC)c1-c1c(OC(=O)C(C)(C)C)n2n(c1=O)CCOCC2,-3.94%,–
Cc1c(COC(=O)C2C(/C=C(\Cl)C(F)(F)F)C2(C)C)cccc1-c1ccccc1 (stereo not given),-2.37%,–
